# Source: PubChem BioAssay (several laboratories)
# In the library only some 3.1% were active in any assay of this set; here they are far more common.
# Cl transport mod – KCC2 cotransporter modulators, thallium flux, primary screen, cell-based, HEK293 KCC2, FluoZin-2 fluorescence, MLSMR. B-score of Tl+ flux slope (higher = more flux/activation; lower = inhibition) at 10 µM. KCC2 cells, thallium flux FluoZin-2 fluorescence. 190,000 compounds, 2.2% hits. Solute carrier family 12 member 5 (Homo sapiens), Q9H2X9. AID 1456, 2008;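 active means thallium flux slope and its plate-corrected score both differing from the plate sample mean at a set confidence after two filtering rounds, in either direction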;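 further: slope of fluorescence scaled to starting intensity during 10 to 20 s after thallium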
# Target sequence (Q9H2X9 whole entry, looked up): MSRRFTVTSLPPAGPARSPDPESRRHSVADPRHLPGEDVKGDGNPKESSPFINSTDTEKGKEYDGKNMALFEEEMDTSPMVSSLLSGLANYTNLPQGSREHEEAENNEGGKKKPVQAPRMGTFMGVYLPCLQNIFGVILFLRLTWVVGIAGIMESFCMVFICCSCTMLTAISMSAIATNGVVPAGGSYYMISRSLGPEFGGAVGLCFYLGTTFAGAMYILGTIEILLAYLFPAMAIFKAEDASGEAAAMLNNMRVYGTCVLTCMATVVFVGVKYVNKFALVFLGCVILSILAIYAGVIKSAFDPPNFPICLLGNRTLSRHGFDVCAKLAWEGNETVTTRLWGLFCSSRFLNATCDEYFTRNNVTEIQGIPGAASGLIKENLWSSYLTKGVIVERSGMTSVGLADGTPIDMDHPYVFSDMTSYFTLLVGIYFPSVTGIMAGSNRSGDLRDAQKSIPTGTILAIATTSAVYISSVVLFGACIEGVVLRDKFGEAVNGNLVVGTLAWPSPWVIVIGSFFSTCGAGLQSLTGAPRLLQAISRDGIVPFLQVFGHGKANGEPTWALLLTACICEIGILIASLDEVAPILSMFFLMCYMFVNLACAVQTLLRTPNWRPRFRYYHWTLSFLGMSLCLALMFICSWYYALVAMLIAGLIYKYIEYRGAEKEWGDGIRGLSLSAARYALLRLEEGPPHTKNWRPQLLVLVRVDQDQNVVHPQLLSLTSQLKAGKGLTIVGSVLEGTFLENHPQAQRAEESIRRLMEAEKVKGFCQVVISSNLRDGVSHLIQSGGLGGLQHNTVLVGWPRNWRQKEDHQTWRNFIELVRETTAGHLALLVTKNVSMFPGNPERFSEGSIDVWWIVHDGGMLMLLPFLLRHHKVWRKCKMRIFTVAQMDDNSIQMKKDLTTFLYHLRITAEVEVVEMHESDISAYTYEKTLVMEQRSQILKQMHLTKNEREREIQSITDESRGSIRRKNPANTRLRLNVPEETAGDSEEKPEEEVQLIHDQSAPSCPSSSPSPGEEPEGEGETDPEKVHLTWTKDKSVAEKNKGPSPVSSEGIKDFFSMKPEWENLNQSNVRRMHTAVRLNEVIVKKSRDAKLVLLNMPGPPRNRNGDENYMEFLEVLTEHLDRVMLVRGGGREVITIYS
# PGE2 EP2 inh – human EP2 receptor antagonists, primary screen, TR-FRET cAMP, C6 glioma cells; Prostaglandin E2 receptor EP2 subtype (Homo sapiens), P43116; C6 glioma cells expressing human EP2; cells stimulated with saturating PGE2; inhibition, % at 25 µM; 260,000 compounds, 0.52% hits; AID 1422, 2008;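 active means percent inhibition above 40 after rounding to a whole number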;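 further: rat C6 glioma host cells with rolipram phosphodiesterase inhibitor present; the protocol text gives 20 µM as final concentration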
# EP2 mod – EP2 receptor modulators, cAMP readout, primary screen, cell-based, HTRF cAMP, PGE2 stimulation | 260,000 compounds, 0.83% hits | EP2-expressing cells, cAMP HTRF FRET, PGE2 co-stimulation | Prostaglandin E2 receptor EP2 subtype (Homo sapiens), P43116 | induction, % at 25 µM;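 active means compounds whose cAMP rise, as percent of the full-agonist control response, exceeds 60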;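 further: rat C6 glioma line stably carrying human EP2 under a CMV promoter; the protocol text gives 20 µM as final concentration; 100% = response of wells given 1 µM PGE2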
# S1P3 antag – S1P3 receptor antagonists, primary screen, cell-based. 170,000 compounds, 0.27% hits. AID 485, 2006. Sphingosine 1-phosphate receptor 3 (Homo sapiens), Q99500. inhibition, % at 4.98 µM. CHO S1P3 NFAT-BLA reporter, FRET fluorescence, antagonist mode;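 active means inhibition above the plate cutoff, the mean inhibition of test wells on that plate plus 3 SD, cut at about 28% in these data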;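 further: cells challenged with S1P at its EC80 of 0.8 µM; blue over green emission ratio from cleaved BLA substrate after 4 h stimulation; 0% = S1P-stimulated wells and 100% = unstimulated DMSO-only wells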
# KCC2 secondary – KCC2 modulators in sodium-free buffer, confirmation, cell-based, HEK293 KCC2, thallium flux, secondary assay | shares compounds with Cl transport mod | FluoZin2 fluorescence; stronger effect = higher value | normalised thallium flux (F/F0 slope) at 10 µM | 3,700 compounds, 15% hits | AID 1713, 2009;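 active means thallium flux slope above the same plate's solvent-only control mean plus 3 SD; inconclusive means the two replicate wells disagree; inactive means no significant difference from solvent-only control wells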
# KCC2 bumet counter – thallium flux persisting under bumetanide in KCC2 cells, confirmation, counter-screen for KCC2 modulator project, cell-based, HEK293 KCC2, FluoZin2, secondary assay 3 | shares compounds with Cl transport mod | HEK293-KCC2 + bumetanide/ouabain; stronger effect = higher value | normalized thallium flux at 10 µM | 3,700 compounds, 49% hits | AID 1714, 2009;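 active means thallium entry rate above the same plate's blocked-transporter control wells by more than 3 SD; inconclusive means the two repeat wells disagree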;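 further: raw slope of fluorescence over initial fluorescence between 10 and 20 s after thallium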
# KCC2 secondary2 – KCC2 modulators without ouabain present, confirmation, cell-based, HEK293 KCC2, thallium flux, FluoZin2, secondary assay 2; shares compounds with Cl transport mod; normalized thallium flux at 10 µM; AID 1715, 2009; thallium flux FluoZin2 fluorescence; actives lie on both sides; F/F0 rise rate, 10–20 s post-thallium; 3,700 compounds, 23% hits;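 active means thallium flux slope more than 3 SD above or below the plate's solvent-only control mean, mostly below; inconclusive means the two repeat wells disagreed; inactive means no significant shift from solvent-only controls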;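 further: raw slope with 0.1% DMSO as baseline and bumetanide as block control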
# HEK counter1 – thallium flux modulation in parental HEK cells, confirmation, counter-screen for KCC2 modulator project, cell-based, counterscreen 1. 3,700 compounds, 46% hits. AID 1716, 2009. thallium flux rate (normalised fluorescence) at 10 µM. shares compounds with Cl transport mod. HEK293 parental cells, thallium flux FluoZin2, ouabain; baseline-ratio fluorescence slope, 10–20 s after thallium;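 active means thallium flux rate significantly above the same plate's solvent-only control wells, beyond their mean plus 3 SD; inconclusive means the two replicate wells gave conflicting results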
# KCC2 retest ouab – KCC2 inhibitors and activators, ouabain retest, confirmation, HEK-KCC2 cells | shares compounds with Cl transport mod | AID 1717, 2009 | 3,700 compounds, 48% hits | HEK293-KCC2, thallium flux FluoZin2 fluorescence; bidirectional: low = inhibitor, high = activator | raw Tl+ flux slope (below DMSO = inhibition, above = activation) at 10 µM;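 active means thallium flux slope beyond 3 SD from same-plate DMSO control mean in most replicates, usually higher, sometimes lower; inconclusive means repeat tests gave conflicting results; inactive means no significant difference from controls in most replicates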;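 further: slope of initial-normalized fluorescence between seconds 10 and 20 after thallium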
# HEK293 Tl flux2 – native HEK Tl+ uptake effects, second counter-screen – HEK cells, counterscreen 2, counter-screen for KCC2 modulator project, confirmation. shares compounds with Cl transport mod. HEK293 parental, thallium flux FluoZin-2 fluorescence slope. thallium flux slope at 10 µM. 3,700 compounds, 33% hits. AID 1718, 2009;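 active means thallium flux slope above the same plate's solvent-control mean plus 3 SD in both duplicate wells; inconclusive means duplicate wells that disagreed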;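 further: run without ouabain in cells lacking the KCC2 cotransporter; slope of fluorescence scaled to its starting value between 10 and 20 s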
# The depositor's hits bear a star; ? = inconclusive; · = not tested or not shown.
SMILES,Cl transport mod,PGE2 EP2 inh,EP2 mod,S1P3 antag,KCC2 secondary,KCC2 bumet counter,KCC2 secondary2,HEK counter1,KCC2 retest ouab,HEK293 Tl flux2
COC(=O)c1ccc(COc2cc(C)cc3oc(=O)c4c(c23)CCCC4)o1,·,12,18,4,0.0075,0.0044,0.027,0.0049*,?,0.0084
CNc1ccc2oc(C[C@H]3O[C@@]4(CC[C@H]3C)O[C@H]([C@H](C)C(=O)c3ccc[nH]3)[C@H](C)C[C@H]4C)nc2c1C(=O)O,7.4*,71*,57,·,0.0066,0.0092*,0.035,?,?,0.011
O=C(CN1C2CCC1CC(O)(c1ccccn1)C2)NCC1CCCO1 (stereo not drawn),·,1,-16,·,·,·,·,·,·,·
CC(C)c1oc(=O)cc2c1[C@@H](O)[C@H]1OC(=O)[C@@]3(C)C[C@@H](O)[C@@H](O)[C@@]2(C)C13 (stereo partly drawn),5.5*,-3,9,-3,0.0096,0.0068,0.029,?,0.021,0.01
Cc1ccc(C2=CCN(CC(=O)Nc3nc(C)c(C)s3)CC2)o1,·,·,-82,·,·,·,·,·,·,·
NNC(=O)c1ccc(Cl)cc1,4.3*,6,10,-17,0.0086,0.0047,0.031,0.0069,0.02,0.01
CC[C@H]1C(=O)OC[C@@H]1Cc1cncn1C,·,6,13,·,·,·,·,·,·,·
S=C1Nc2ccccc2Sc2ccccc21,48*,4,-10,-11,0.019*,0.075*,0.03,0.054*,0.053*,0.013*
Cc1cccc(-n2c(C)nc3c(Cl)cc(Cl)cc3c2=O)c1,·,15,10,·,·,·,·,·,·,·
CCCCn1c(O)c(/C=C/C=Nc2ccccc2)c(=O)[nH]c1=O,-4.7*,6,9,-34,0.0026*,-0.0018*,0.025*,0.0019*,0.0084*,0.007*
CCCC(=O)OCC[N+](C)(C)C,4.9*,15,36,-8,?,0.008,0.029,0.0072,0.022,0.0098
C[C@]12CC[C@@H](O)CC1CC[C@@H]1[C@@H]2CC[C@]2(C)C(=O)CC[C@@H]12 (stereo partly drawn),·,18,19,·,·,·,·,·,·,·
CC(C)C[C@H](NC(=O)[C@@H]1CCCN1C(=O)[C@@H](N)Cc1ccc(O)cc1)C(=O)NCC(N)=O,-3.1*,12,26,6,?,0.0057*,0.031,?,0.021,0.011
CC(C)n1c(O)c(C=NCc2cccnc2)c(=O)[nH]c1=S,-0.79,8,19,-2,·,·,·,·,·,·
CCC(CC)N1CCN(C(=O)COc2ccc(OC)cc2)CC1,·,6,5,·,·,·,·,·,·,·
COc1ccc(-n2c(=O)[nH]c3ccccc3c2=O)cc1,0.9,17,24,·,0.0096,0.0063,0.031,0.0084,0.019,0.01
N#Cc1ccccc1Cn1cc(C(=O)c2cccs2)c2ccccc21,-0.066,15,29,6,·,·,·,·,·,·
O=C(COc1ccc(Cl)cc1Cl)N1CCN(C/C=C/c2ccccc2)CC1,-6.8*,5,-39,·,0.0077,0.0057,0.034,0.0072,0.02,0.011
O=C1C2CCCN2C(c2cccnc2)N1c1nccs1 (stereo not drawn),3.2*,·,10,-8,0.016,?,0.028,0.0075,0.016,0.0099
CC(=O)[C@H]1CC[C@H]2[C@@H]3CC[C@H]4C[C@H](O)CC[C@]4(C)[C@H]3C(=O)C[C@]12C,-0.67,17,18,0,·,·,·,·,·,·
O=c1[nH]c(=O)n(Cc2ccc(F)cc2)c(O)c1C=NCc1cccnc1,4.4*,17,-26,-7,0.0095,0.0056,0.033,0.0044,0.019,0.011
COc1cccc(-n2c(-c3ccoc3)nc3ccccc3c2=O)c1,·,10,5,·,0.0066,0.0041,0.031,0.0072,0.018,0.0098
CCN(CC)CCCN=Cc1c(O)n(CCc2ccc(OC)c(OC)c2)c(=O)[nH]c1=O,-6.2*,10,-7,-9,0.01,0.0067,0.033,?,0.024,?
COc1ccc(CN2CCN(C(=O)COc3ccc(Cl)cc3)CC2)c(OC)c1OC,·,13,-118,·,·,·,·,·,·,·
CCOC(=O)c1ccc(N=Cc2c(O)n(-c3ccc(OC)cc3)c(=S)[nH]c2=O)cc1,0.061,3,33,-9,·,·,·,·,·,·
SMILES,Cl transport mod,PGE2 EP2 inh,EP2 mod,S1P3 antag,KCC2 secondary,KCC2 bumet counter,KCC2 secondary2,HEK counter1,KCC2 retest ouab,HEK293 Tl flux2
Cc1nc2ccc(NC(=O)CN3CC=C(c4ccc(C)o4)CC3)cc2[nH]1,·,·,-96,·,·,·,·,·,·,·
Cc1nc2cc(C(F)(F)F)ccc2n1C1CCN(Cc2nnnn2Cc2ccc3c(c2)OCO3)CC1,-4.7*,20,-42,21,0.0049,0.0052,?,0.0072,?,0.011
CNc1cc(Cl)c2nonc2c1[N+](=O)[O-],-4.6*,20,-31,-16,0.0073,0.007*,?,0.007,0.017,0.01
NC(=O)c1ccc(N=Nc2c(O)[nH]c(=O)[nH]c2=O)cc1,0.44,8,-2,-4,·,·,·,·,·,·
Cc1cc(OCC(=O)O)c2c3c(c(=O)oc2c1)CCCC3,0.12,8,-18,-36,·,·,·,·,·,·
CC/C(CC(c1ccccc1)c1c(O)c2ccccc2oc1=O)=N\NC(N)=S (stereo not drawn),-0.39,4,40,-2,·,·,·,·,·,·
COc1ccc(-n2c(/C=C/c3ccccn3)nc3ccccc3c2=O)cc1,·,12,-1,·,·,·,·,·,·,·
CC1(C)CC2(CCCN(CCC(N)=O)C2)CCO1 (stereo not drawn),·,14,10,·,·,·,·,·,·,·
CCC(C)n1c(O)c(C=Nc2cccc(C(F)(F)F)c2)c(=O)[nH]c1=S (stereo not drawn),0.77,15,32,-17,0.0062,0.018*,0.03,0.019*,0.025*,0.015*
